Sampled rows, rich in hits. Any-hit rate of the full collection: about 1.6%.
PLAP activator = activates human placental alkaline phosphatase; P05187; activation fold at 20 µM; actives 1.2% (n = 96,000); purified PLAP enzyme, luminescent substrate read-out; stronger effect = higher value; in the data active = activation fold above about 2
MT1-MMP txn act = MT1-MMP promoter transcription activation. HT1080 MT1-MMP promoter luciferase reporter, luminescence, overnight; stronger effect = higher value. AID 750. activation factor at 10 µM. actives 0.16% (n = 86,000);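 active = activation factor of at least 2 for MT1-MMP transcription at 10 µM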
PTPN22 inh 2 = blocks human PTPN22 phosphatase activity. recombinant LYP catalytic domain, DiFMUP fluorescence. inhibition, % at 2 µM. Q9Y2R2. actives 0.21% (n = 96,000);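 active = inhibition at 2 µM at or above a set limit, the screen mean plus 3 SD, cut at about 24% in these data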;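 also: 0% = DMSO with enzyme and 100% = enzyme fully blocked by orthovanadate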
LYP act = LYP (human) phosphatase activation. Q9Y2R2. recombinant LYP, DiFMUP fluorescence; 0 = plate median, 100 = signal doubled. activation, % at 2 µM. actives 0.11% (n = 96,000). AID 697;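 active = activation at 2 µM above a set limit, the mean plus 5 SD, cut at about 37% in these data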
TNAP act DEA = activates human TNAP at intermediate phosphate acceptor concentration; 64,000 tested, under 10 active; P05186; purified TNAP, CDP-star luminescence, 100 mM DEA, 30 min; stronger effect = higher value; scale: 0 levamisole-inhibited, 1 vehicle-only enzyme; activation factor at 20 µM;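 active = activation factor of at least 2 at 20 µM, relative to controls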
Target sequence (P05186 whole entry, looked up): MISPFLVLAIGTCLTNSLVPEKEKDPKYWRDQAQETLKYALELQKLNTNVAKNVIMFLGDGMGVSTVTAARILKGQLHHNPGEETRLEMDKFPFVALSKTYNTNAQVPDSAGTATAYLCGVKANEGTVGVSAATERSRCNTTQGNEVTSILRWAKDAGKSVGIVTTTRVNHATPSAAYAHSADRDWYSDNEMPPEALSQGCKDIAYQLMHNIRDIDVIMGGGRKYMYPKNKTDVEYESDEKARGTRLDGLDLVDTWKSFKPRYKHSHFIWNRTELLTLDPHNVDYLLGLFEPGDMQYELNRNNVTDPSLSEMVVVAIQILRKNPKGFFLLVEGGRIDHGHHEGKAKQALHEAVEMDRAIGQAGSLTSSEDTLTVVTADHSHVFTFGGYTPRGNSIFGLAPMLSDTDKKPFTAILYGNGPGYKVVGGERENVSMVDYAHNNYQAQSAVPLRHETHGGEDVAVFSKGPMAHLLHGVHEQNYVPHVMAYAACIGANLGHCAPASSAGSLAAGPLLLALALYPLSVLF
Starred values were filed as active, the others as inactive.

COC(=O)c1ccc(C(/C=C/[C@@H](C)C(=O)NCc2ccc(OC)c(O)c2)NC(=O)OCc2ccccc2)cc1 (stereo partly drawn) was read as MT1-MMP txn act 1.1.
Screening O=C(NN1C(=O)/C(=C/c2cccnc2)SC1=S)C(c1ccccc1)c1ccccc1 returned PLAP activator 1.5, PTPN22 inh 2 4.7 and LYP act -1.3.
COC(=O)[C@@H]1C[C@@H]2CC[C@@H](O)C[C@@H]2N1Cc1ccc(-c2ccccc2)cc1 was read as MT1-MMP txn act 1.1.
`C=CCNC(=S)NNC(=O)c1ccccc1` gave PLAP activator 1.7, PTPN22 inh 2 0.8 and LYP act 4.6.
Cc1cccc(C(=O)NNC2=C(C(=O)C(F)(F)F)CCC2)c1O was read as PLAP activator 2.3*, MT1-MMP txn act 1, PTPN22 inh 2 14.4 and LYP act -12.4.
`Nc1[nH]c(=O)ncc1F` gave MT1-MMP txn act 1.1.
For COC(=O)[C@@]1(Cc2ccc(OC)cc2)[C@H]2c3cc(C(=O)N(C)C)n(CCc4ccccn4)c3C[C@H]2CN1C(=O)c1ccccc1 the results were MT1-MMP txn act 1.1.
For Brc1cccc(-c2nnc(SCc3nc4ccccc4[nH]3)o2)c1 the results were PLAP activator 1, MT1-MMP txn act 1.1, PTPN22 inh 2 3.9, LYP act -6.0 and TNAP act DEA 1.
For CCCSc1n[nH]c(NC(C)=O)n1 the results were PLAP activator 1, MT1-MMP txn act 1.1 and TNAP act DEA 0.
For c1ccc(-c2cc(-c3nnc4n3N=C(c3ccc5ccccc5c3)CS4)[nH]n2)cc1 the results were PLAP activator 1.7, PTPN22 inh 2 29.9* and LYP act -26.2.
For Cn1ccnc1C(O)c1cc(C(C)(C)C)c(O)c(C(C)(C)C)c1 (stereo not drawn) the results were PLAP activator 2.2*, MT1-MMP txn act 1.1, PTPN22 inh 2 3.9, LYP act -2.8 and TNAP act DEA 1.1.
Screening CC(C)C(NS(=O)(=O)c1cccc2nsnc12)C(=O)Nc1nc2ccc(Cl)cc2s1 (stereo not drawn) returned PLAP activator 0.9, PTPN22 inh 2 5.3 and LYP act -7.9.
`CCCCOC(=O)Nc1ccc(C(N)=O)cc1` gave PLAP activator 0.8, MT1-MMP txn act 1.7, PTPN22 inh 2 0.8 and LYP act -3.3.
COc1ccc(C(=O)n2nc(C)cc2Nc2ccccc2)cc1 was read as PLAP activator 1.2, MT1-MMP txn act 2.1*, PTPN22 inh 2 0.0 and LYP act 0.5.
Screening CCN(CC)c1ccc2cc(-c3nnc(-c4ccccc4)o3)c(=O)oc2c1 returned MT1-MMP txn act 2*, PTPN22 inh 2 -3.8 and LYP act 4.4.
Screening CCCc1ccc(-c2ccc(F)c(N)c2)nc1 returned PLAP activator 1.1, PTPN22 inh 2 -7.8, LYP act 5.1 and TNAP act DEA 1.
COCCNC(=O)CSc1nc2cc3c(cc2c(=O)n1Cc1ccco1)OCO3 was read as PLAP activator 1.1, MT1-MMP txn act 1.2, PTPN22 inh 2 2.5 and LYP act -0.8.
NC1=NC2(CCC(c3ccccc3)CC2)n2c(nc3ccccc32)N1 (stereo not drawn) was read as PLAP activator 2.8*, MT1-MMP txn act 1.1, PTPN22 inh 2 10.7, LYP act -11.3 and TNAP act DEA 1.9.
For CCOc1ccc2nc(Nc3nc4c(c(=O)[nH]3)CCC4)nc(C)c2c1 the results were MT1-MMP txn act 1.3 and TNAP act DEA 0.8.
Screening CCN(C(=O)CSc1nc2ccccc2n1CCc1ccccc1)C1CCS(=O)(=O)C1 (stereo not drawn) returned PLAP activator 2.4*, MT1-MMP txn act 1, PTPN22 inh 2 10.3 and LYP act -7.2.
COc1ccc2nc(Nc3nc(C)c(CCC(C)C)c(=O)[nH]3)nc(C)c2c1 was read as PLAP activator 2.3*, MT1-MMP txn act 0.9, PTPN22 inh 2 0.5, LYP act -1.2 and TNAP act DEA 1.
Screening CCCc1cc2c(n1Cc1ccc(OC)cc1)C(C)C1CN(C(=O)c3ccccc3)C(C)(C(=O)OC)C21 (stereo not drawn) returned MT1-MMP txn act 1.1.
For O=C1N/C(=N\N=C\c2ccc3ncccc3c2)SC1Cc1ccc(SC(F)F)cc1 (stereo not drawn) the results were PLAP activator 1.8, PTPN22 inh 2 -3.7 and LYP act 5.6.
OCc1nc2ccccc2n1C/C=C/c1ccccc1 was read as PLAP activator 2*, MT1-MMP txn act 1, PTPN22 inh 2 0.1, LYP act 0.4 and TNAP act DEA 1.
COC(=O)[C@@H]1C[C@@]2(O)[C@@H](O)[C@@H](O)[C@@H](O)C[C@H]2N1CC1CCCCC1 was read as MT1-MMP txn act 1.
`CC(=O)Nc1ccc(Nc2ncnc3c2cnn3-c2ccc(C)cc2C)cc1` gave PLAP activator 2*, MT1-MMP txn act 1.1, PTPN22 inh 2 7.9 and LYP act -10.2.
`Nc1c(Br)cc2oc(-c3ccccc3)nc2c1Br` gave MT1-MMP txn act 2* and TNAP act DEA 0.9.
COc1ccccc1CNC(=O)COC(=O)c1n[nH]c2ccccc12 was read as PLAP activator 2.3*, MT1-MMP txn act 1, PTPN22 inh 2 4.2 and LYP act -1.9.
Screening Clc1cccc(/C=N\Nc2nccs2)c1 returned PLAP activator 2.1*, PTPN22 inh 2 -2.8 and LYP act 2.6.
Screening C=CCNC(=S)NNC(=O)COc1cccc(Cl)c1 returned PLAP activator 0.9, PTPN22 inh 2 -7.5 and LYP act 11.7.
Screening CCCOc1cccc(-c2cc(-c3n[nH]c(=S)n3CC)c3ccccc3n2)c1 returned PLAP activator 1.4, PTPN22 inh 2 23.8 and LYP act -20.2.
Screening O=c1cc(CO)oc(CN2CCN(c3ccccc3)CC2)c1O returned PLAP activator 1, MT1-MMP txn act 1.2, PTPN22 inh 2 8.8 and LYP act -8.9.
`C=CCNC(=S)NNC(=O)CCC(O)CCCCC` (stereo not drawn) gave PLAP activator 2.4*, MT1-MMP txn act 1.2, PTPN22 inh 2 0.0 and LYP act -0.9.
`COC(=O)[C@@]1(Cc2ccccc2)[C@H]2c3cc(C(=O)N(C)C)n(Cc4nc5ccccc5[nH]4)c3C[C@H]2CN1C(=O)c1ccccc1` gave MT1-MMP txn act 1.1.
For Nc1nc(N2CCOCC2)cc(=O)[nH]1 the results were PLAP activator 0.8, MT1-MMP txn act 1.1, PTPN22 inh 2 12.9 and LYP act -9.5.
c1ccc(-c2nnc(SCc3nc4ccccc4[nH]3)n2Cc2ccco2)nc1 was read as PLAP activator 2.6*, MT1-MMP txn act 1.1, PTPN22 inh 2 -6.7, LYP act 6.0 and TNAP act DEA 1.
`COCCN(C(=O)CSc1nnc(Nc2ccccc2F)s1)c1c(N)n(Cc2ccccc2)c(=O)[nH]c1=O` gave PLAP activator 2.2*, PTPN22 inh 2 -6.4 and LYP act 3.7.

Screening data as filed in PubChem.
